Reference: PubChem BioAssay (Tox21)
Where “and” joins values, the source holds several entries; their conditions need not be identical. Identical values can stand only once. Inconclusive results are not listed. Entries that show only a call come without a potency. A structure can be active in one record and inactive in another. Calls of active or inactive are those of the source. Unless noted, the call rests on the fitted dose curve.

How the values were obtained:
[1] = qHTS assay to identify small molecule antagonists of the sonic hedgehog signaling (Shh) pathway (AID 1259369); further: nearly all actives have a fitted effect of over 45% in size; further: potency means the concentration at half of the fitted maximal effect
Summary of the method: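 NIH/3T3-derived Gli1-Luc reporter cells plated 4 h, dosed with compound, then stimulated with conditioned medium for 24 h at 37 C. Firefly luciferase luminescence read after 30 min with detection reagent at room temperature.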

[2] = biological target: Estrogen receptor beta (Homo sapiens) (UniProt Q92731); assay: qHTS assay to identify small molecule agonists of the estrogen receptor beta (ER-beta) signaling pathway (AID 1259377; active means well fitted activation curve with a large enough effect in the signal ratio in the repeat runs, not every such curve was filed as active; the % refers to the signal ratio)
Summary of the method: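 qHTS in ER-beta-UAS-bla HEK293T cells: 6 hr settling, then 16 hr compound at 37C, then LiveBLAzer substrate 2 h at RT before fluorescence reading.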

[3] = biological target: Estrogen receptor beta (Homo sapiens) (UniProt Q92731); assay: qHTS assay to identify small molecule antagonists of the estrogen receptor beta (ER-beta) signaling pathway (AID 1259378; active means well fitted inhibition curve with a large enough effect in the signal ratio in the repeat runs, not every such curve was filed as active; the % refers to the signal ratio; further: potency means the concentration at half of the fitted maximal effect)
Summary of the method: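 ER-beta-UAS-bla HEK293T cells in 2% charcoal-stripped FBS medium treated with compound plus 1nM final 17-beta-estradiol for 16 hr at 37C. Beta-lactamase reporter read by FRET substrate fluorescence after 2 hours at room temperature.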

[4] = qHTS assay to identify small molecule agonists of the androgen receptor (AR) signaling pathway in the presence of an antagonist - cell viability counter screen (AID 1259379; active means well fitted curve in the direction sought with a large enough effect in the repeat runs; an effect the other way counts as inactive or inconclusive; further: nearly all actives have a fitted effect of over 25% in size; further: potency means the concentration at half of the fitted maximal effect)
Summary of the method: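 MDA-kb2 cells (MMTV-luciferase, AR/GR), 3,000/well, 5 h attachment, then 3.0 µM nilutamide (final) and compounds at 15 concentrations. Viability by CellTiter-Fluor fluorescence after 16 h at 37 °C, 0% CO2, in the reporter wells.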

[5] = qHTS assay to identify small molecule agonists of the estrogen receptor beta (ER-beta) signaling pathway - cell viability counter screen (AID 1259380; active means well fitted curve in the direction sought with a large enough effect in the repeat runs; an effect the other way counts as inactive or inconclusive; further: nearly all actives have a fitted effect of over 30% in size; further: potency means the concentration at half of the fitted maximal effect)
Summary of the method: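 ER-beta-UAS-bla HEK293T cells in medium with 2% charcoal-stripped FBS, pre-incubated 6 hr, then treated 16 hr at 37C. Cytotoxicity read in the same wells by CellTiter-Glo luminescence after 30 min at room temperature.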

[6] = qHTS assay to identify small molecule agonists or antagonists of the thyroid stimulating hormone receptor (TSHR) signaling pathway - wild type cell line counter screen (AID 1259384)
Summary of the method: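 Wild-type Hek293 cells, 800/well, 18 h at 37C, then compound with Ro20-1724 for 30 min RT. cAMP by HTRF (cAMP-d2/anti-cAMP cryptate), 1 h RT, fluorescence read. 15 concentrations, triplicates.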

[7] = biological target: Thyrotropin receptor (Homo sapiens) (UniProt P16473); assay: qHTS assay to identify small molecule antagonists of the thyroid stimulating hormone receptor (TSHR) signaling pathway (AID 1259385); further: nearly all actives have a fitted effect of over 20% in size
Summary of the method: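 TSHR-HEK293 cells (800/well) plated 18 h, then compounds with Ro20-1724 and TSH at 1.5 ng/mL final, 30 min at room temperature. cAMP quantified by HTRF (cAMP-d2/anti-cAMP-cryptate, 1 h); 15 concentrations in triplicate.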

[8] = biological target: Progesterone receptor (Homo sapiens) (UniProt P06401); assay: qHTS assay to identify small molecule agonists of the progesterone receptor (PR) signaling pathway (AID 1346784); further: nearly all actives have a fitted effect of over 30% in size
Summary of the method: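 Fluorescence from LiveBLAzer B/G FRET substrate cleavage (2 hr, RT) reported PR activation in PR-UAS-bla HEK 293T cells treated 16 hr at 37C/5% CO2 with compounds; medium contained 2% charcoal-stripped FBS.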

[9] = biological target: Progesterone receptor (Homo sapiens) (UniProt P06401); assay: qHTS assay to identify small molecule antagonists of the progesterone receptor (PR) signaling pathway (AID 1346795; active means well fitted inhibition curve with a large enough effect in the signal ratio in the repeat runs, not every such curve was filed as active; the % refers to the signal ratio; further: potency means the concentration at half of the fitted maximal effect)
Summary of the method: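 Fluorescence intensity measured 2 hr after adding beta-lactamase FRET substrate to PR-UAS-bla HEK293T cells that had been co-treated 16 hr with compound and 1 nM R5020 (final concentration) in 2% charcoal-stripped FBS.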

[10] = qHTS assay to identify small molecule antagonists of the TGF-beta/Smad signaling pathway - cell viability counter screen (AID 1346824; active means well fitted curve in the direction sought with a large enough effect in the repeat runs; an effect the other way counts as inactive or inconclusive; further: nearly all actives have a fitted effect of over 50% in size)
Summary of the method: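 SBE-bla HEK 293T cells, incubated overnight, then compound plus 0.25 ng/mL TGF-beta1 (stock added) for 5 hr at 37 C. Viability was read in the same wells by CellTiter-Glo luminescence after 30 min at room temperature.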

[11] = qHTS assay to identify small molecule agonists of the TGF-beta/Smad signaling pathway - cell viability counter screen (AID 1346829; active means well fitted curve in the direction sought with a large enough effect in the repeat runs; an effect the other way counts as inactive or inconclusive; further: top concentration of the series differs between compounds; nearly all actives have a fitted effect of over 45% in size)
Summary of the method: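 HEK 293T SBE-bla line, 5 hr compound exposure at 37 C, multiplexed CellTiter-Glo viability read by luminescence.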

[12] = qHTS assay to identify small molecule agonists of the TGF-beta/Smad signaling pathway (AID 1346859; active means well fitted activation curve with a large enough effect in the signal ratio in the repeat runs, not every such curve was filed as active; the % refers to the signal ratio; further: series mostly up to about 77 µM)
Summary of the method: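 After overnight seeding, SBE-bla HEK 293T cells are dosed with compounds in DMSO and kept 5 hr at 37 C, 5% CO2. LiveBLAzer-type FRET substrate is then applied for 2 hr at room temperature.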

[13] = biological target: Thyrotropin-releasing hormone receptor (Homo sapiens) (UniProt P34981); assay: qHTS assay to identify small molecule antagonists of the thyrotropin-releasing hormone receptor (TRHR) signaling pathway (AID 1346877; active means well fitted inhibition curve with a large enough effect in the repeat runs, not every such curve was filed as active; further: series mostly up to about 51 µM)
Summary of the method: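 TRHR-expressing HEK293 cells loaded with calcium dye for 2 h at 37 C; compounds pre-incubated 5 min at room temperature before TRH challenge at 1 nM final. Intracellular calcium fluorescence read kinetically for 3 min; 15 concentrations in triplicate.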

[14] = biological target: Thyrotropin-releasing hormone receptor (Homo sapiens) (UniProt P34981); assay: qHTS assay to identify small molecule agonists of the thyrotropin-releasing hormone receptor (TRHR) signaling pathway (AID 1346891); further: potency means the concentration at half of the fitted maximal effect; on activation: series mostly up to about 58 µM
Summary of the method: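 Compounds were tested as agonists at 15 concentrations, in triplicate, on TRHR-Hek293 cells; calcium-sensitive dye fluorescence was recorded for 3 min following addition.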

[15] = qHTS assay to identify small molecule antagonists of the estrogen receptor beta (ER-beta) signaling pathway - cell viability counter screen (AID 1259382; active means well fitted curve in the direction sought with a large enough effect in the repeat runs; an effect the other way counts as inactive or inconclusive; further: series mostly up to about 92 µM; nearly all actives have a fitted effect of over 55% in size)
Summary of the method: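 ER-beta-UAS-bla HEK293T cells in 2% charcoal-stripped FBS medium, treated with compound plus 1 nM 17-beta-estradiol for 16 h at 37C. Viability read by CellTiter-Glo luminescence after 30 min at room temperature in the same wells.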

[16] = qHTS assay to identify small molecule antagonists of the progesterone receptor (PR) signaling pathway - cell viability counter screen (AID 1346798; active means well fitted curve in the direction sought with a large enough effect in the repeat runs; an effect the other way counts as inactive or inconclusive; further: nearly all actives have a fitted effect of over 50% in size; further: potency means the concentration at half of the fitted maximal effect)
Summary of the method: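 CellTiter-Glo luminescence; PR-UAS-bla HEK293T, 3,000 cells/well; compound + R5020, 16 hr, 37C/5% CO2; 30 min RT before read.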

[17] = biological target: Estrogen receptor (Homo sapiens) (UniProt P03372); assay: qHTS assay to identify small molecule agonists of the estrogen receptor alpha (ER-alpha) signaling pathway in the presence of an antagonist (AID 1259383); further: top concentration of the series differs between compounds; nearly all actives have a fitted effect of over 15% in size
Summary of the method: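 VM7Luc4E2 cells express endogenous full-length ER-alpha with an ERE-luciferase reporter and were hormone-deprived for 5 days. Compounds at 15 concentrations were added with 10.0nM ICI-182,780 for 22hr at 37C. Luminescence was read with ONE-Glo.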

[18] = qHTS assay to identify small molecule agonists of the progesterone receptor (PR) signaling pathway - cell viability counter screen (AID 1346799); further: nearly all actives have a fitted effect of over 45% in size
Summary of the method: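 In parallel with the beta-lactamase readout, cytotoxicity toward PR-UAS-bla HEK293T cells was measured by CellTiter-Glo luminescence following 16 hr compound incubation in 2% charcoal-stripped FBS medium.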

[19] = biological target: Androgen receptor (Homo sapiens) (UniProt P10275); assay: qHTS assay to identify small molecule agonists of the androgen receptor (AR) signaling pathway in the presence of an antagonist (AID 1259381); further: nearly all actives have a fitted effect of over 15% in size
Summary of the method: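 MDA-kb2 cells carrying MMTV-luciferase (AR/GR responsive), 3,000 cells/well, co-treated with 3.0 uM nilutamide final. Compounds at 15 concentrations, 16 hr at 37C without CO2. Luciferase luminescence read after 30 min with ONE-Glo.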

[20] = qHTS assay to identify small molecule agonists of the estrogen receptor alpha (ER-alpha) signaling pathway in the presence of an antagonist - cell viability counter screen (AID 1259386; active means well fitted curve in the direction sought with a large enough effect in the repeat runs; an effect the other way counts as inactive or inconclusive;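 further: cells exposed to compounds for 22 h at 37 °C before the viability read; nearly all actives have a fitted effect of over 30% in size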; further: potency means the concentration at half of the fitted maximal effect)
Summary of the method: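 Cell viability in VM7Luc4E2 cells (endogenous full-length ER-alpha) measured by CellTiter-Fluor fluorescence in the same wells as the luciferase screen. Cells pre-cultured 5 days in charcoal-stripped serum, then treated 22 h with compounds at 15 concentrations plus 10.0nM ICI-182,780.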

Sequence of Estrogen receptor beta (Homo sapiens) (Q92731 whole entry, looked up): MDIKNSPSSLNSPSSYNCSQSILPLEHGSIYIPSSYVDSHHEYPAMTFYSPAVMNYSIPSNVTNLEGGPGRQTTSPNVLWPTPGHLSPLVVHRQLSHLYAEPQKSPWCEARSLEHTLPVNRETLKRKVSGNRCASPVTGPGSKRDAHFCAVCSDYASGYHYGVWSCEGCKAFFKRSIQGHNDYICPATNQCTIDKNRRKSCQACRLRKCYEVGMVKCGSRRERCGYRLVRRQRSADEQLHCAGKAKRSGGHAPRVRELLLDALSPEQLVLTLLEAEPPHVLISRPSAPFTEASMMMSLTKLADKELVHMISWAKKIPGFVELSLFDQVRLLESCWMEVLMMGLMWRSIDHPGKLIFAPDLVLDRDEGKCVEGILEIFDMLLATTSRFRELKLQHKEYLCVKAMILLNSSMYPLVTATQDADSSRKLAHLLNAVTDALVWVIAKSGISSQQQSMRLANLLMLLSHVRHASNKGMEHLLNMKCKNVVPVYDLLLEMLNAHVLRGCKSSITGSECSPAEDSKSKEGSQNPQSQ
Sequence of Progesterone receptor (Homo sapiens) (P06401 whole entry, looked up): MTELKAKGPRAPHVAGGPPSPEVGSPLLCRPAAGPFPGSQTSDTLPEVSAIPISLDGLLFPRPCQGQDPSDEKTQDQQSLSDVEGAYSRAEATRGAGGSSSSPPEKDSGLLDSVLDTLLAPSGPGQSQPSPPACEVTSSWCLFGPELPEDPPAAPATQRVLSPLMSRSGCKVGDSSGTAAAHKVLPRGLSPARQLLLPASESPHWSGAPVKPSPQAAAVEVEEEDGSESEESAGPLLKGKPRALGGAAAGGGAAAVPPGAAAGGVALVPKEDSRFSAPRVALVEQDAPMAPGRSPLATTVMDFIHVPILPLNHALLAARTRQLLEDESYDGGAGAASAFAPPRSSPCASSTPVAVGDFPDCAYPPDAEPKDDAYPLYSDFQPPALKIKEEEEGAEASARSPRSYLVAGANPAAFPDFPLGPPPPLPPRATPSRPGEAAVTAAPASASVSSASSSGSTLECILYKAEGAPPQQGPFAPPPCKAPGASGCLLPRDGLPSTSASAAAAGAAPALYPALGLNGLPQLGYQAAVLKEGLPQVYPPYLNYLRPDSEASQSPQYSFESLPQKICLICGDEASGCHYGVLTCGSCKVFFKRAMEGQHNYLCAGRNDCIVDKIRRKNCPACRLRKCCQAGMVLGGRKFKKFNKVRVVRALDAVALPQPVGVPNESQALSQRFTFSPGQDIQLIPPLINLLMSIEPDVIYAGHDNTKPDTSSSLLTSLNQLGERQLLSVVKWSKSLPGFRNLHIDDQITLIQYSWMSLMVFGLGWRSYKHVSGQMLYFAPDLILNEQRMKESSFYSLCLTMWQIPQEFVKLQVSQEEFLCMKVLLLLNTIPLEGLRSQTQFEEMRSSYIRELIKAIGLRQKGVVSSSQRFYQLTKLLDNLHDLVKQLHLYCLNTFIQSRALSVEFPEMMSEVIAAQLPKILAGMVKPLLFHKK
Sequence of Thyrotropin receptor (Homo sapiens) (P16473 whole entry, looked up): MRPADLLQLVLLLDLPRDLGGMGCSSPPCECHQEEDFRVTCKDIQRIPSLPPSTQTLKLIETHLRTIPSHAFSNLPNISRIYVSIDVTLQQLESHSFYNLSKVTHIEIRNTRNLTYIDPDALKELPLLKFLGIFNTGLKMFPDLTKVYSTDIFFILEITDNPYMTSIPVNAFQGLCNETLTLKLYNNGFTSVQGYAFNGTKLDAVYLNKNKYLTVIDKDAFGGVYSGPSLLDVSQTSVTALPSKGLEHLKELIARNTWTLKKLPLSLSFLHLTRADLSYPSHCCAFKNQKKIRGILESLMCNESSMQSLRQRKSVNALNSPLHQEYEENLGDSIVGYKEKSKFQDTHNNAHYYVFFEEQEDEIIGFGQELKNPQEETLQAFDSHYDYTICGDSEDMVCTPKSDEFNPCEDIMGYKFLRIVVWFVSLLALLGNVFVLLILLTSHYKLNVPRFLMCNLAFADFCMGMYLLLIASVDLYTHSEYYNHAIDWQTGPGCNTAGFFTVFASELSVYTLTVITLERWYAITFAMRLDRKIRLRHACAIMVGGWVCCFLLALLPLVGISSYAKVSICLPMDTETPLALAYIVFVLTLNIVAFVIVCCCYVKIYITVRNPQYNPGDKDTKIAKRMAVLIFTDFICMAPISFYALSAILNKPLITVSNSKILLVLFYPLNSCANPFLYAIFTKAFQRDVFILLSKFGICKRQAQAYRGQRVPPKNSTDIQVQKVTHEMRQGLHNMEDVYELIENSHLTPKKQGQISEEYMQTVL
Sequence of Estrogen receptor (Homo sapiens) (P03372 whole entry, looked up): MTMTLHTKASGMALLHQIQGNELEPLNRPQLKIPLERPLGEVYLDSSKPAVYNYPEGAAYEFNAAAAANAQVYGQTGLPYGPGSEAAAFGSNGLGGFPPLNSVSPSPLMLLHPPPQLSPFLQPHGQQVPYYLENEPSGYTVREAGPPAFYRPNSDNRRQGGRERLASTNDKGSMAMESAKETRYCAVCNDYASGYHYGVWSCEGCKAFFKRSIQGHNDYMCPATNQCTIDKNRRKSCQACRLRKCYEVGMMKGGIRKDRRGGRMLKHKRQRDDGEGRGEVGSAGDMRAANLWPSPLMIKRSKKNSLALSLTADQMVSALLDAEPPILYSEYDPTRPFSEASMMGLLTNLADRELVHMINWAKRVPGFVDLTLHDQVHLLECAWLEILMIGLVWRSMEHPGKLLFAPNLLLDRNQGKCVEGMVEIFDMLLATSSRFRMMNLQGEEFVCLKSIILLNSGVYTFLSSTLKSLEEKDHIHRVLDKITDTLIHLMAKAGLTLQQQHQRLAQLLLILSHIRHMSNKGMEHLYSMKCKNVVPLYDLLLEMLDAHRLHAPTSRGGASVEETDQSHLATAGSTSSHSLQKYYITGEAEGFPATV
Sequence of Thyrotropin-releasing hormone receptor (Homo sapiens) (P34981 whole entry, looked up): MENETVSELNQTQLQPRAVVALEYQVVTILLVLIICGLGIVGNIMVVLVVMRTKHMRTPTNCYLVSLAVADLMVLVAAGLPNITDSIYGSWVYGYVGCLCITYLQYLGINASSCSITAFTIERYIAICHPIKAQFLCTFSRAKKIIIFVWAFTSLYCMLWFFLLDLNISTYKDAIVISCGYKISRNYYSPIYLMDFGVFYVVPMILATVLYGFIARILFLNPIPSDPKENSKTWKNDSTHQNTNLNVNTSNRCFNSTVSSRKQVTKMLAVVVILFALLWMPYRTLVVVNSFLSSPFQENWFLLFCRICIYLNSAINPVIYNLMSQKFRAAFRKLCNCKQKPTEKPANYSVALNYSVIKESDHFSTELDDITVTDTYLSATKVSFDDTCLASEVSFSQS
Sequence of Androgen receptor (Homo sapiens) (P10275 whole entry, looked up): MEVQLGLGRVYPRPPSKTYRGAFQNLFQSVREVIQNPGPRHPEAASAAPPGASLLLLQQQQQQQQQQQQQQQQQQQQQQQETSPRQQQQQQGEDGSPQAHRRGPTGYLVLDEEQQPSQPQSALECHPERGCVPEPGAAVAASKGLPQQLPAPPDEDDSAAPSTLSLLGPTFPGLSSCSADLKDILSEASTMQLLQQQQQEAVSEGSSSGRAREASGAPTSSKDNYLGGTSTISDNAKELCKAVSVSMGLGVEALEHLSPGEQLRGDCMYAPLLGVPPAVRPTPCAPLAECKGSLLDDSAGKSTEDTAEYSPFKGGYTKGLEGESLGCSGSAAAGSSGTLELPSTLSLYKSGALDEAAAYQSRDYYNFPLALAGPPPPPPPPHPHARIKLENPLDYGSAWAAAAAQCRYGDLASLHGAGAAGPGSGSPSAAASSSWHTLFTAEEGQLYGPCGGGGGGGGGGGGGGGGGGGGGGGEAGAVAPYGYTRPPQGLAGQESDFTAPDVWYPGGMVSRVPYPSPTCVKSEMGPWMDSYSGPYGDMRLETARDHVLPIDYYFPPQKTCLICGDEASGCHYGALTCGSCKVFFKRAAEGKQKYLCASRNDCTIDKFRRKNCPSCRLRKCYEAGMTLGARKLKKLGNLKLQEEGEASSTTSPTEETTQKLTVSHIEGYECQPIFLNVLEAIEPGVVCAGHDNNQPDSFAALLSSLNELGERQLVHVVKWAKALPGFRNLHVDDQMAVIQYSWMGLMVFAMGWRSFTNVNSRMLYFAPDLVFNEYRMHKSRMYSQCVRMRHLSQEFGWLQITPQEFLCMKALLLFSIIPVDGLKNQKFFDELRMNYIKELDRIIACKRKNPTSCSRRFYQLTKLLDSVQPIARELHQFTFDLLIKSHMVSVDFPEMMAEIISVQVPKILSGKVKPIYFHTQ

Structure (SMILES)	Potency [1]	Potency [2]	Potency [3]	Potency [4]	Potency [5]	outcome [6]	Potency [7]	Potency [8]	Potency [9]	Potency [10]	Potency [11]	outcome [12]	Potency [13]	Potency [14]	Potency [15]	Potency [16]	Potency [17]	Potency [18]	outcome [19]	Potency [20]
CC(C)CC(C)(O)C#CC(C)(O)CC(C)C (stereo not drawn)	9.49 µM (active) and inactive	inactive	inactive	inactive	inactive	inactive	inactive	inactive	inactive	inactive	inactive	inactive	inactive	inactive	–	–	–	–	–	–
O=C1c2cccc(O)c2C(=O)c2c(O)cccc21	inactive	–	inactive	–	–	inactive	inactive	inactive	inactive	inactive	inactive	inactive	inactive	inactive	inactive	inactive	–	–	–	–
CCCCNS(=O)(=O)c1ccccc1	inactive	inactive	inactive	inactive	inactive	inactive	inactive	inactive	inactive	inactive	inactive	inactive	inactive	inactive	–	inactive	inactive	inactive	–	–
CCOCCOCCO	inactive	–	–	inactive	inactive	inactive	inactive	inactive	inactive	inactive	inactive	inactive	inactive	inactive	–	inactive	–	inactive	inactive	–
O=C1OC2(c3cc(Br)c(O)c(Br)c3Oc3c2cc(Br)c(O)c3Br)c2c(Cl)c(Cl)c(Cl)c(Cl)c21	inactive	inactive	–	21.7 µM (active) and 16.6 µM (active)	inactive	inactive	inactive	inactive	inactive	inactive	inactive	inactive	inactive	15.5 µM (active) and 23.6 µM (active)	inactive	inactive	inactive	inactive	–	24.4 µM (active) and 13.2 µM (active)
CCCCC(CC)COCC1CO1 (stereo not drawn)	inactive	inactive	inactive	inactive	inactive	inactive	inactive	inactive	inactive	inactive	inactive	inactive	inactive	inactive	–	inactive	inactive	inactive	–	–
CC1=CC2C3CC(C=C3C)C2C1 (stereo not drawn)	inactive and 21.7 µM (active)	inactive	inactive	inactive	–	inactive	inactive	inactive	inactive	inactive	inactive	inactive	–	–	inactive	inactive	inactive	–	–	inactive
c1ccncc1	inactive	inactive	inactive	inactive	inactive	inactive	inactive	inactive	inactive	inactive	inactive	inactive	inactive	inactive	–	inactive	inactive	–	–	–
C/C=C/C(=O)O	inactive	inactive	inactive	inactive	inactive	inactive	inactive	inactive	inactive	inactive	inactive	inactive	inactive	inactive	–	inactive	–	–	–	–
COc1ccccc1/C=C/C=O	35.3 µM (active) and inactive	inactive	55.9 µM (active) and 54.5 µM (active)	–	55.9 µM (active)	inactive	inactive	inactive	inactive	inactive	inactive	inactive	–	–	inactive	inactive	inactive	–	–	inactive
C#C[C@]1(O)CC[C@H]2[C@@H]3CCC4=Cc5oncc5C[C@]4(C)[C@H]3CC[C@@]21C	2.17 µM (active) and 11.9 µM (active)	–	15.4 µM (active)	inactive	61.1 µM (active) and 29.8 µM (active)	inactive	inactive	–	0.0611 µM (active)	inactive	inactive	inactive	inactive	inactive	–	38.6 µM (active)	inactive	–	–	inactive
CCCCC/C=C/C=C/C=O	inactive and 34.4 µM (active)	inactive	inactive	68 µM (active) and inactive	–	inactive	inactive	inactive	inactive	inactive	inactive	inactive	inactive	inactive	inactive	inactive	–	inactive	–	inactive
CCCCCCCCCC(=O)OC	inactive	inactive	inactive	inactive	inactive	inactive	inactive	inactive	inactive	inactive	inactive	inactive	inactive	inactive	–	inactive	–	–	–	inactive
